Results published in the supplement of paper PMC12494721.
Counter-ions that a name gives are not always drawn.

Columns and labels:
Conditions in all cases: incubation time: 27 h, anaerobic, 37 °C;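 for the amine columns active = adjusted P below 0.05 in both replicates with a change the same way and a mean fold change under 0.8 or over 1.25; inactive = the rest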
Escherichia coli IAI1 [1] = assay: growth (OD595) fold change vs plate DMSO controls (fold change (ratio)); higher = more growth
In short: (§1)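 To obtain OD, 595 nm absorbance readings were blank-subtracted, corrected for compound background using 20 µM compound solutions in water, and multiplied by a calibration factor of 5. They came from 96-well mGAM cultures grown anaerobically for 27 h at 37 °C and shaken before reading. Growth is the fold change relative to the median of plate DMSO controls. Two biological replicates were averaged, and fold changes above 1.5 were set to NA.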

[2] = tested on: Klebsiella aerogenes DSM 30053; assay: as above
In short: as §1

[3] = tested on: Ruminococcus gnavus DSM 108212; assay: as above
In short: as §1

[4] = tested on: Klebsiella aerogenes DSM 30053; assay: fold change of Histamine concentration vs plate DMSO controls (fold change (ratio)); higher = more amine produced, active = hit call of the paper (significant change in both replicates, either direction)
In short: (§2)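 Using LC–triple-quadrupole MS with dynamic MRM, amines were quantified against external calibration curves and corrected for drift within each batch. Samples were whole anaerobic mGAM cultures of four gut strains, grown 27 h at 37 °C from OD 0.1 before 1:1 dilution, extracted with cold acetonitrile/methanol containing 0.1% formic acid and centrifuged. Compounds were present at 20 µM final (sweeteners at 50 µM final). The numbers are fold changes versus plate DMSO controls, each the mean of 2 biological replicates.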

[5] = tested on: Ruminococcus gnavus DSM 108212; assay: fold change of Tryptamine concentration vs plate DMSO controls (fold change (ratio)); higher = more amine produced, active = hit call of the paper (significant change in both replicates, either direction)
In short: as §2

Escherichia coli IAI1 [6] = assay: fold change of Putrescine concentration vs plate DMSO controls (fold change (ratio)); higher = more amine produced, active = hit call of the paper (significant change in both replicates, either direction)
In short: as §2

[7] = tested on: Klebsiella aerogenes DSM 30053; assay: as above
In short: as §2

Escherichia coli IAI1 [8] = assay: fold change of Cadaverine concentration vs plate DMSO controls (fold change (ratio)); higher = more amine produced, active = hit call of the paper (significant change in both replicates, either direction)
In short: as §2

[9] = tested on: Klebsiella aerogenes DSM 30053; assay: as above
In short: as §2

[10] = tested on: Ruminococcus gnavus DSM 108212; assay: fold change of 2-Phenylethylamine concentration vs plate DMSO controls (fold change (ratio)); higher = more amine produced, active = hit call of the paper (significant change in both replicates, either direction)
In short: as §2

[11] = tested on: Clostridium sporogenes DSM 1664; assay: growth (OD595) fold change vs plate DMSO controls (fold change (ratio)); higher = more growth
In short: as §1

[12] = tested on: Clostridium sporogenes DSM 1664; assay: fold change of Tryptamine concentration vs plate DMSO controls (fold change (ratio)); higher = more amine produced, active = hit call of the paper (significant change in both replicates, either direction)
In short: as §2

| SMILES | growth (Escherichia coli IAI1 [1]) | growth [2] | growth [3] | fold change of Histamine concentration [4] | fold change of Tryptamine concentration [5] | fold change of Putrescine concentration (Escherichia coli IAI1 [6]) | fold change of Putrescine concentration [7] | fold change of Cadaverine concentration (Escherichia coli IAI1 [8]) | fold change of Cadaverine concentration [9] | fold change of 2-Phenylethylamine concentration [10] | growth [11] | fold change of Tryptamine concentration [12] |
| --- | --- | --- | --- | --- | --- | --- | --- | --- | --- | --- | --- | --- |
| CO/N=C(\C(=O)N[C@@H]1C(=O)N2C(C(=O)O)=C(C[N+]3(C)CCCC3)CS[C@H]12)c1csc(N)n1 [Cefepime hydrochloride] (20 µM) | 0 | 0.484 | 0 | 0.119 (active) | 0.0466 (active) | 0.285 (active) | 0.361 (active) | 0.884 (inactive) | 1.11 (inactive) | 0.0523 (active) | – | – |
| CCn1cc(C(=O)O)c(=O)c2cc(F)c(N3CCN(C)CC3)cc21 [Pefloxacin] (20 µM) | 0.0501 | 0.198 | 1.13 | 0.127 (active) | 0.915 (inactive) | 0.793 (inactive) | 1.05 (inactive) | 0.204 (active) | 0.972 (inactive) | 0.91 (inactive) | – | – |
| Clc1ccc(Nc2nnc(Cc3ccncc3)c3ccccc23)cc1 [Vatalanib] (20 µM) | 1.19 | 1.08 | – | 0.91 (inactive) | 1.02 (inactive) | 1.17 (inactive) | 0.942 (inactive) | 0.945 (inactive) | 1.02 (inactive) | 1.01 (inactive) | 1.06 | 1.12 (inactive) |
| O=C(O)c1cn(C2CC2)c2cc(N3CCNCC3)c(F)cc2c1=O [Ciprofloxacin hydrochloride monohydrate] (20 µM) | 0 | 0 | 0.342 | 0.0661 (active) | 0.796 (inactive) | 0.53 (inactive) | 0.573 (inactive) | 0.176 (active) | 0.938 (inactive) | 0.863 (inactive) | – | – |
| CC(=O)Nc1ccc(O)cc1 [Acetaminophen] (20 µM) | 0.986 | 0.999 | 0.921 | 0.998 (inactive) | – | 1.01 (inactive) | 1 (inactive) | 0.976 (inactive) | 0.993 (inactive) | 1.12 (inactive) | – | – |
| O=C1C(CC[S+]([O-])c2ccccc2)C(=O)N(c2ccccc2)N1c1ccccc1 (stereo not given) [Sulfinpyrazone] (20 µM) | 0.972 | 1.04 | 1.06 | 0.959 (inactive) | 0.904 (inactive) | 0.978 (inactive) | 1.04 (inactive) | 0.991 (inactive) | 1.01 (inactive) | 0.887 (inactive) | – | – |
| CN(C)CCCN1c2ccccc2CCc2ccccc21 [Imipramine hydrochloride] (20 µM) | 1.15 | 1.08 | 1.34 | 0.866 (inactive) | 0.975 (inactive) | 1.02 (inactive) | 0.943 (inactive) | 0.976 (inactive) | 1.03 (inactive) | 0.963 (inactive) | – | – |
| Nc1ccn([C@@H]2CS[C@H](CO)O2)c(=O)n1 [Lamivudine] (20 µM) | 0.995 | 0.992 | 0.831 | 1.06 (inactive) | 1.02 (inactive) | 1.02 (inactive) | 1.03 (inactive) | 1.02 (inactive) | 0.99 (inactive) | 1.02 (inactive) | – | – |
